Molecules are shown by their SMILES. The panel holds about 83,000 compounds, 20% with a hit somewhere; the sample as a whole holds those more often.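 Compound tested at a single concentration for 48 hours in 96-well plates; a percent growth value below 10 was scored as active.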 Active and inactive are the calls of the source.

For the test, the system named is A498 renal. Nature of the test: NCI-60 one-dose screen, 48 h (100 = growth as untreated, 0 = no growth, -100 = all killed). The settings on record: 10 µM unless noted.
In the case of `CCCCCN(CCCCC)CCC[C@@H](C)[C@H]1CC[C@H]2[C@@H]3[C@H](OCCCN)C[C@@H]4C[C@H](OCCCN)CC[C@]4(C)[C@H]3C[C@H](OCCCN)[C@]12C`, the growth is 92.8% (inactive).
For the compound `O=C(CN1CCOCC1)Nc1ccc(Cn2nnc3c2C(=O)c2nnn(Cc4ccc(NC(=O)CN5CCOCC5)cc4)c2C3=O)cc1`, the growth is -39.8% (active).
As to `COc1ccc(C(=O)/C=C/c2c(Cl)c3c(c(OC)c2Cl)OCC(=O)N3)cc1`, the growth is 83.5% (inactive).
Regarding `CCOc1ccc(Nc2nc(-c3c(C)nc4ncccn34)cs2)cc1`, the growth is -17.2% (active).
For the compound `CC/C(=C(\c1ccc(O)cc1)c1ccc(OCCN(C)CCN(C)C(=O)CCCCC(=O)c2c(C)[nH]c(/C=C3\N=C(c4ccc[nH]4)C=C3OC)c2C)cc1)c1ccccc1`, the growth was 66.5% (inactive).
Consider `O=C(CCCN1CCOCC1)Nc1ccc(Cn2nnc3c2C(=O)c2nnn(Cc4ccc(NC(=O)CCCN5CCOCC5)cc4)c2C3=O)cc1`, for which the growth is 102% (inactive).
For `COc1ccc2nc3cc(Cl)ccc3c(N3CCN(c4nccc(NCc5ccccc5)n4)CC3)c2c1`, the growth is 28.8% (inactive).
Consider `O=C1CC(c2nc3ccccc3[nH]2)CN1C1CCCCC1` (stereo unspecified), for which the growth was 79.7% (inactive).
With `O=C1Nc2ccccc2C12CC(c1ccc(Cl)cc1)=NN2` (stereo unspecified), the growth is 99.6% (inactive).
`O=C1/C(=C/c2ccc(Cl)cc2Cl)CN(S(=O)(=O)c2ccccc2)C/C1=C\c1ccc(Cl)cc1Cl`: the growth is 76.4% (inactive).
For the compound `O=C(CCCCN1CCOCC1)Nc1ccc(Cn2nnc3c2C(=O)c2nnn(Cc4ccc(NC(=O)CCCCN5CCOCC5)cc4)c2C3=O)cc1`, the growth was -91.1% (active).
Take `COc1ccc2nc3cc(Cl)ccc3c(N3CCN(c4nccc(Nc5ccccc5)n4)CC3)c2c1`: the growth was 16.6% (inactive).
With `CC1=C(NCCN2CCCC2)C(=O)c2c(OCc3cccc(Cl)c3)cccc2C1=O`, the growth is 47.4% (inactive).
With `O=C(CCN1CCOCC1)Nc1ccc(Cn2nnc3c2C(=O)c2nnn(Cc4ccc(NC(=O)CCN5CCOCC5)cc4)c2C3=O)cc1`, the growth is 71.8% (inactive).
As to `NC1=CSC2=N/C(=C\c3ccc(Cl)cc3)C(=O)N12`, the growth was 65.6% (inactive).
Then `Cc1sc2nc3[nH]/c(=C\c4ccc(Cl)cc4)c(=O)n3c(=O)c2c1C`, with 99.5% (inactive); and `COc1ccc2nc3cc(Cl)ccc3c(N3CCN(c4ccnc(N5CCN(C)CC5)n4)CC3)c2c1`, with 68.1% (inactive).
The value for `CN(C)CCCC(=O)Nc1ccc(Cn2nnc3c2C(=O)c2nnn(Cc4ccc(NC(=O)CCCN(C)C)cc4)c2C3=O)cc1` was 72.9% (inactive); that for `CCCCCCCCCCCCCCCCNCCC[C@@H](C)[C@H]1CC[C@H]2[C@@H]3[C@H](OCCCN)C[C@@H]4C[C@H](OCCCN)CC[C@]4(C)[C@H]3C[C@H](OCCCN)[C@]12C` was -5.88% (active); that for `O=C(Nc1cccc2[nH]c(C(F)(F)F)nc12)c1ccc(Br)cc1F` was -0.338% (active).
As for `CCCCNc1ccc2c3c1cccc3c(=O)n1c3ccccc3nc21`, the growth is 96.1% (inactive).
Then `COc1ccc(/C=C2\N=C3SC=C(N)N3C2=O)cc1`, with 5.67% (active).
On to `CC1=C(NCCN2CCCC2)C(=O)c2c(OCc3ccc(F)c(Cl)c3)cccc2C1=O`, for which the growth was 38.7% (inactive).
With `O=C1C[C@H](N2C(=O)c3ccccc3S2(=O)=O)C2CO[C@@H]1O2`, the growth was 93.9% (inactive).
Take `Cc1ccc(S(=O)(=O)n2cc(-c3csc(-c4cn(C)c5ncccc45)n3)c3ccccc32)cc1`: the growth was 52.2% (inactive).
On to `COc1ccc(-c2cnoc2-c2cc(OC)c3c(c2)OCCO3)cc1`, for which the growth was -8.01% (active).
Regarding `COc1ccccc1-c1ccc2c(N)c(C(=O)c3ccc4c(c3)OCO4)sc2n1`, the growth is 60.1% (inactive).
With `COc1ccc(/C=c2/c(=O)[nH]c3nc4sc(C)c(C)c4c(=O)n23)cc1`, the growth was 101% (inactive).
Regarding `O=c1c2cccc3c(Nc4c(F)cccc4F)ccc(c32)c2nc3ccccc3n12`, the growth is 109% (inactive).
For the compound `CCC(C)[C@@H]1NC(=O)[C@@H]2CCCN2C(=O)[C@H](Cc2ccccc2)NC(=O)[C@@H]2CCCN2C(=O)[C@H](Cc2ccccc2)NC(=O)[C@@H]2CCCN2C(=O)[C@H](Cc2ccccc2)NC1=O` (stereo partly specified), the growth was 108% (inactive).
As to `O=C1CC(c2nc3ccccc3s2)CN1C1CCCCC1` (stereo unspecified), the growth is 73.2% (inactive).
The value for `Cc1cc(OCc2ccc(C(F)(F)F)cc2)c2c(c1)C(=O)C=C(NCCN1CCCC1)C2=O` was 67.8% (inactive); that for `O=C1Nc2ccccc2C12CC(c1ccccc1)=NN2` (stereo unspecified) was 63.7% (inactive).
As for `CCN(CC)CCC(=O)Nc1ccc(Cn2nnc3c2C(=O)c2nnn(Cc4ccc(NC(=O)CCN(CC)CC)cc4)c2C3=O)cc1`, the growth is 14.6% (inactive).
In the case of `Cn1cc(-c2nc(-c3c[nH]c4ccccc34)cs2)c2cccnc21`, the growth was -0.249% (active).
For `CCN(CC)CCCC(C)N/C(=C1\C(=O)NC(=O)\C1=C(/NC(C)CCCN(CC)CC)c1cccc(OC)c1)c1cccc(OC)c1` (stereo unspecified), the growth is 60.2% (inactive).

For the origin of these results see PubChem BioAssay (NCI).
